# Experimental data reported in PubChem BioAssay AID720706 (Broad Institute, 2013).
# Out of some 350,000 compounds screened, about 5,500 (1.6%) were called active. The sample holds actives, similar compounds and a random draw of the others, so the mix is not that of the screen.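 Rule for the calls: active = significant combined selectivity score with lowered wild-type GFP, culture density cut under 30%, mutant RFP and density less affected; inactive = any of these conditions unmet.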
# Assay: reduced GFP signal of wild-type E. coli, primary screen, bacterial rRNA inhibitor project, GFP/RFP fluorescence, OD600, single point (AID 720706)
# Conditions: E. coli WT GFP vs humanized-ribosome RFP mutants, 24 h; GFP signal change (wild-type ribosome): stronger effect = lower value, DMSO median 0, no signal -100; OD600 change: measured here: OD600 growth, DMSO median 0, no signal -100; RFP signal change: measured here: RFP humanized mutant strains, DMSO median 0, no signal -100, concentration not given here
Structure (SMILES),GFP signal change (wild-type ribosome),OD600 change [%],RFP signal change [%]
COc1ccc(NC(=O)N[C@@H]2CC[C@H](CCn3cc(-c4ccc(OC)cc4)nn3)O[C@@H]2CO)cc1,-3.5% (inactive),-6.01,3.35
O=C(C[C@@H]1CC[C@@H](NC(=O)C2CCOCC2)[C@H](CO)O1)NCC1CC1,0.615% (inactive),0.519,-2.58
COc1ccc(NC(=O)CN(Cc2ccccc2)S(C)(=O)=O)cc1OC,7.38% (inactive),3.04,2.82
CS(=O)(=O)N(CC(=O)N1CCN(Cc2ccccc2)CC1)c1ccc2c(c1)OCCO2,3.15% (inactive),8.73,-8.62
O=S(=O)(NCCc1csc(-c2ccccc2)n1)c1cccnc1,-11.8% (inactive),-3.96,1.22
Cc1cccc(OCC(=O)NC(=S)Nc2ccccc2N2CCOCC2)c1,-22.8% (active),-9.72,1.75
O=S(=O)(Cc1ccccc1)N1CCCCN2[C@@H](CO)[C@H](c3ccc(-c4ccccc4)cc3)[C@@H]2C1,-9.68% (inactive),-41.9,18.6
Cc1cc(C)cc(OCC(=O)Nc2ccc(N3CCOCC3)cc2N2CCOCC2)c1,-2.33% (inactive),6.13,0.039
O=C(NCCCc1ccccc1)C(=O)c1c[nH]c2ccccc12,0.21% (inactive),-1.22,-2.69
O=C1N[C@H](Cc2ccccc2)COCc2cn(nn2)CC[C@@H]1Cc1ccc(-c2ccccc2)cc1,-0.275% (inactive),6.34,-4.54
O=C(Cc1ccc(Cl)cc1)NC(=S)Nc1ccccc1O,6.71% (inactive),-1.88,5.02
CCc1nc2ccccc2c(C(=O)OC2CCCCC2=O)c1C (centres undefined),-34.4% (active),-20.5,3.94
CC(CC(=O)O)C(=O)c1ccc(Cl)c([N+](=O)[O-])c1 (centres undefined),10.7% (inactive),9.82,-3.76
C[C@@H]1CN([C@@H](C)CO)S(=O)(=O)c2ccc(C#CCN(C)C)cc2O[C@@H]1CN(C)S(=O)(=O)c1cccc(F)c1,-0.828% (inactive),-6.54,0.409
O=[N+]([O-])c1ccc(N2CCN(c3ccc(O)cc3)CC2)c(Cl)c1,-7.92% (inactive),0.78,1.58
Cc1cccc(NC(=S)NCCc2ccc(Cl)cc2)c1C,-5.8% (inactive),-24.2,6.65
OCCN(Cc1ccccc1)Cc1ccc(Cl)cc1,-23% (active),-9.66,0.44
CCc1c(N=O)c(-c2ccccc2)n(O)[n+]1[O-],-18.1% (active),0.75,-2.88
CN(Cc1ccccc1F)C[C@H]1[C@@H](c2ccccc2)[C@@H](CO)N1S(C)(=O)=O,-3.23% (inactive),-1.8,-1.06
C[C@@H]1CN([C@@H](C)CO)S(=O)(=O)c2ccc(Br)cc2O[C@@H]1CN(C)C(=O)C1CCCCC1,-5.25% (inactive),-9.29,0.015
CCCN(C)C[C@@H]1OCCCC[C@H](C)Oc2ccc(NS(=O)(=O)c3ccc(C)cc3)cc2C(=O)N([C@H](C)CO)C[C@@H]1C,-0.00475% (inactive),-4.83,1.63

Structure (SMILES),GFP signal change (wild-type ribosome),OD600 change [%],RFP signal change [%]
C=CCOc1ccc(/C=C2\SC(=S)N(CCC(=O)O)C2=O)cc1,-32.4% (active),-18.9,-4.79
C[C@@H]1CN([C@@H](C)CO)C(=O)c2cc(NS(=O)(=O)c3ccccc3)ccc2O[C@@H]1CN(C)Cc1ccc(C(=O)Nc2ccccc2N)cc1,-20.2% (active),-5.29,5.46
CC(C)NC(=O)N(C)C[C@@H]1Oc2ccc(NC(=O)CCCCCC(=O)Nc3ccccc3N)cc2C(=O)N([C@@H](C)CO)C[C@H]1C,1.03% (inactive),-8.13,-0.166
CC(C)NC(=O)/C(C#N)=C\c1ccc(N(C)C)c(Br)c1,-19.9% (active),-12.4,3.85
CC=Cc1ccc2n(c1=O)C[C@@H]1[C@@H](CO)[C@H](C(=O)N(C)C)N(CC3CCOCC3)[C@H]21 (mixture of isomers),2.33% (inactive),-5.67,0.865
COc1ccc(NC(=O)CN(C)C(=O)c2cc(C3CC3)nn2-c2ccccc2)cc1,-22.4% (active),-10.8,5.24
CCOc1ccc(N2C(=O)Nc3ccccc3C2(O)C(=O)NCc2ccco2)cc1 (centres undefined),2.27% (inactive),2.6,0.0175
O=C(CC1CC1)N1[C@@H](CO)[C@@H](c2ccccc2)C12CN(S(=O)(=O)c1ccccc1)C2,-0.794% (inactive),0.08,4.17
CN1[C@@H]2c3ccc(-c4ccc(F)cc4)c(=O)n3C[C@H]1[C@H](CO)[C@H]2C(=O)NC1CCC1,0.894% (inactive),-1.58,-1.53
Cc1noc(C)c1NC(=O)Nc1ccc2c(c1)C(=O)N([C@@H](C)CO)C[C@H](C)[C@@H](CN(C)C(=O)C1CCCCC1)OCCCC[C@@H](C)O2,1.51% (inactive),8.89,-0.802
O=C(Nc1cccc(-n2cnnn2)c1)c1cccnc1,1.1% (inactive),2.52,0.952
CC(C(=O)NC1CCS(=O)(=O)C1)N1C(=O)/C(=C/c2ccc(Cl)cc2)SC1=S (centres undefined),-21.1% (active),-15.7,1.14
CCOC(=O)CNC(=O)/C(=C\c1ccc(F)cc1)NC(=O)c1ccccc1,7.79% (inactive),7.99,-0.754
C[C@@H]1CN([C@H](C)CO)C(=O)c2cccc(NC(=O)Nc3ccc(F)cc3)c2O[C@@H]1CN(C)C(=O)Nc1ccc(C(F)(F)F)cc1,-3.92% (inactive),-1.07,-2.09
CC(C)=N/N=C1/NC(=O)C(Cc2ccccc2)S1 (centres undefined),5.19% (inactive),0.06,4.42
COC(=O)c1cc(OC)ccc1-c1ccc(OC)cc1,-32.6% (active),-15.3,-6.08
N#C[C@H]1[C@H](c2ccccc2-c2ccc(F)cc2)[C@H](CO)N1C(=O)Cc1ccncc1,-3.78% (inactive),7.17,-0.986
CCC(=O)N(C)C[C@H]1Oc2cc(/C=C/c3ccccc3)ccc2S(=O)(=O)N([C@H](C)CO)C[C@@H]1C,-13.8% (inactive),-24.1,1.56
CCOc1ccc(NS(=O)(=O)c2ccc(C)c(C(N)=O)c2)cc1,2.05% (inactive),7.61,0.34
Cn1cc(CCC(=O)NC2CC2)c2ccccc21,4.27% (inactive),10.1,-0.645
CC(C)c1ccc(NS(=O)(=O)c2cn(C)c(=O)n(C)c2=O)cc1,4.95% (inactive),14.4,-3.23

Structure (SMILES),GFP signal change (wild-type ribosome),OD600 change [%],RFP signal change [%]
O=C(O)Cc1ccc(NC(=O)Nc2cccc3ccccc23)cc1,-0.412% (inactive),0.56,-3.8
CC(=O)N(C)C[C@@H]1Oc2ccc(NC(=O)NC(C)C)cc2C(=O)N(C)C[C@H]1C,1.73% (inactive),-0.17,-0.644
COCCNc1nc(Nc2ccccc2Cl)c2sc(-c3ccccc3)cc2n1,-0.73% (inactive),28.1,-2.05
Cc1cc(SCc2c(F)cccc2Cl)nc(=O)[nH]1,-15.5% (inactive),0.505,-0.535
O=[N+]([O-])c1ccccc1NCc1ccccc1Cl,-29.2% (active),-20.4,-10.2
CN(c1ccccc1)S(=O)(=O)c1ccc(C(=O)NCCc2ccccc2)cc1,-12.7% (inactive),-28.7,-1.12
O=C(c1cccc(F)c1)N1CCN(c2ccc([N+](=O)[O-])c3cccnc23)CC1,-17.8% (active),-11,4.41
COCC(=O)N1CCC2(CC1)CN(Cc1ccccc1Cl)[C@H](CO)c1c2c2ccc(OC)cc2n1C,5.11% (inactive),-2.87,0.0355
CC1(C(=O)NCc2ccco2)Cc2c(-c3ccc4c(c3)OCO4)ccnc2O1 (centres undefined),10.2% (inactive),0.265,-2.19
CC(NC(=O)c1ccco1)c1ccc2c(c1)OCO2 (centres undefined),-0.41% (inactive),4.91,-2.06
COc1ccc(NC(=O)N2C[C@H](O)COC[C@@H]3O[C@@H](CC(=O)NCc4ccccc4OC)CC[C@H]32)cc1,-1.91% (inactive),-2.52,-1.31
CCN(CC)CCN(C(=O)c1ccc(N2C(=O)CCC2=O)cc1)c1nc2cc3c(cc2s1)OCO3,4.92% (inactive),-10.9,-4.79
CO[C@@H]1CN(C)C(=O)c2ccc(NS(C)(=O)=O)cc2OC[C@@H](C)N(C(=O)C2CCOCC2)C[C@@H]1C,2.81% (inactive),-0.862,-0.242
CCCNC(=O)Nc1ccc2c(c1)C(=O)N(C)C[C@H](OC)[C@H](C)CN(Cc1ccncc1)[C@H](C)CO2,1.74% (inactive),6.36,-1.58
CO[C@@H](CN(C)S(=O)(=O)c1ccc(F)cc1)[C@H](C)CN(C(=O)Nc1ccccc1F)[C@@H](C)CO,-3.35% (inactive),0.819,-3.65
COc1ccc(CNC(=O)C2CCN(C(=O)c3ccco3)CC2)cc1,-1.02% (inactive),2.41,0.192
COc1ccc(CN(C)C[C@H]2OCc3cn(nn3)CCCC(=O)N([C@@H](C)CO)C[C@@H]2C)cc1,-0.663% (inactive),4.94,-1.83
CN1CCN(c2nc(Nc3ccc(O)cc3)nc3ccccc23)CC1,-21.6% (active),2.64,1.85
Cc1noc(C)c1S(=O)(=O)Nc1ccc2c(c1)C(=O)N([C@@H](C)CO)C[C@@H](C)[C@@H](CN(C)S(=O)(=O)c1ccccc1)OCCCC[C@H](C)O2,-1.55% (inactive),-7.72,-2
C[C@H]1CN([C@@H](C)CO)C(=O)CCCn2nncc2CO[C@H]1CN(C)Cc1ccc2c(c1)OCO2,-1.02% (inactive),5.54,0.27
COC(=O)c1cc2c(N)c(C(=O)c3ccc(Cl)cc3)sc2nc1C(OC)OC,19.9% (inactive),8.88,2.24
